SMILES strings stand for the structures. About 18,000 (9%) of roughly 200,000 compounds were called active. For the sample, actives were picked, then their nearest neighbours and some compounds at random. A number with no mark means an inactive call. Rule as the data show it: active = inhibition above about 50%; inactive = the rest.

This experiment is described as follows: antileishmanial activity against promastigotes – primary screen (AID 1063).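 Also: promastigotes grown with compound for 44 hours at 28 °C.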 Particulars: Leishmania major promastigotes, resazurin fluorescence viability; at 10 µM; stronger effect = higher value. On the technique in general: The colour change of resazurin is a common sign of viable cells or microbes.
What is called inhibition is the change of the read-out against control, counted positive when it falls. On to `O=C(CCC(=O)c1cccs1)NCc1ccccc1`, for which the inhibition is -10.9%.

Turning to `COc1ccc(NC(=O)c2ccccc2CC[N+](=O)[O-])cc1`, the inhibition is 13.1%.

Consider `Cc1cccc(N2Cc3ccccc3C2=NC(=O)c2ccc(Cl)nc2)c1`, for which the inhibition was 4.02%.

In the case of `CN1CCN(NC(=O)c2ccc(S(=O)(=O)N3CCCCCC3)cc2)CC1`, the inhibition is -0.39%.

In the case of `COC(=O)c1ccc(NC(=O)c2cc(Cl)ccc2OC)cc1`, the inhibition was -3.49%.

In the case of `Cc1csc(CN(C)C(=O)CC2C(=O)NCCN2CC(C)(C)C)n1` (centres undefined), the inhibition is -1.56%.

With `CCN1C(=O)/C(=C\N2CCN(c3ccccc3)CC2)SC1=S`, the inhibition was 0.18%.

For the compound `COc1ccccc1CNC(=O)C1Cc2ccccc2C(=O)O1` (centres undefined), the inhibition is -1.31%.

Regarding `Cc1cc(NC(=O)CSc2nnc(Nc3ccccc3F)s2)no1`, the inhibition was 0.51%.

As to `COc1ccc(CN2CN(C3CCCC3)CSC2=S)cc1`, the inhibition was 5.66%.

In the case of `Cc1c(CCO)sc[n+]1CC(=O)OC12CC3CC(CC(C3)C1)C2`, the inhibition is 30.7%.

Regarding `Cc1ccc(C(C)C)cc1OCCN1CCCC1`, the inhibition is 92.5% (active).

Turning to `COc1ccc(-c2[nH]ncc2CN(C)Cc2cc(C)[nH]n2)c(F)c1`, the inhibition was -3.28%.

As for `CCN(CC)c1ccc(C2C3CCCCC3(O)CCN2CC(=O)Nc2ccccc2)cc1` (centres undefined), the inhibition is 78.2% (active).

In the case of `COc1ccc(NC(=O)COc2ccc(C(=O)OCC(=O)N(C)C3CCS(=O)(=O)C3)cc2OC)cc1` (centres undefined), the inhibition was 2.14%.

Regarding `COc1ccc(N(C(=O)c2cccnc2)S(=O)(=O)c2ccc3c(c2)n(C)c(=O)n3C)cc1`, the inhibition is 0.4%.

`COc1ccc(C(=O)NC(=S)Nc2ccc(N3CCCC3)cc2)cc1OC`: the inhibition is 26.5%.

Consider `COc1ccccc1NC(=O)COc1ccc(C(=O)OCC(=O)N(C(C)C)C(C)C)cc1OC`, for which the inhibition is -1.06%.

For `O=C(Nc1ccc2c(c1)OCO2)c1ccc(N2C(=O)c3ccccc3C2=O)cc1`, the inhibition is -0.72%.

As to `Cc1nc2nc[nH]n2c(=O)c1C/C=C/c1ccccc1`, the inhibition is -0.45%.

Consider `COC(=O)C1=C(N)Oc2c(oc(CO)cc2=O)C1c1c(F)cccc1Cl` (centres undefined), for which the inhibition is 10.5%.

`Oc1ccc(Cl)cc1/C=N/c1nc2ccccc2[nH]1`: the inhibition is 63% (active).

`OCCC1CN(Cc2cnc(-c3ccccc3)s2)CCN1CCc1ccccc1` (centres undefined): the inhibition is 83.7% (active).

For `Cc1cc(C)n(CC(=O)Nc2ccc([N+](=O)[O-])cc2)n1`, the inhibition was -2.52%.

As to `CCN(CC)C(=O)Oc1ccc(OC(=O)N(CC)CC)cc1`, the inhibition was -5.77%.

`O=C(COC(=O)c1ccccc1)Nc1cccc(S(=O)(=O)N2CCOCC2)c1`: the inhibition is -3.29%.

As for `CCN(c1ccccc1)S(=O)(=O)c1ccc2[nH]c(=O)[nH]c2c1`, the inhibition is -5.33%.

For `O=C(c1nnc(-c2ccc(Cl)cc2)o1)C1CCCC1`, the inhibition was -8.13%.

For the compound `O=S(=O)(NCc1ccccc1)c1ccc(S(=O)(=O)N2CCCC2)cc1`, the inhibition is -7.35%.

For `CCc1ccc(CNC(=O)C2CCCN(c3nc4ccccc4o3)C2)cc1` (centres undefined), the inhibition is 0.6%.

On to `CC(=O)c1c(C)[nH]c(C(=O)OCC(=O)Nc2cc(S(=O)(=O)N3CCCCC3)ccc2C)c1C`, for which the inhibition is 95.4% (active).

For the compound `Cc1cc(NC(=O)CSc2nc3c(cc2C#N)CCCCC3)no1`, the inhibition is 2.09%.

Turning to `O=C(/C(=C/c1cccc(Cl)c1)c1nc2ccccc2[nH]1)c1ccccc1`, the inhibition is 101% (active).

For the compound `C/C(N)=C(/C#N)C(=O)COC(=O)c1cc(-c2ccc(C)cc2)nc2ccccc12`, the inhibition was 18.1%.

With `CN(C)S(=O)(=O)c1cccc(NC(=O)COC(=O)c2cc(=O)[nH]c(=O)[nH]2)c1`, the inhibition was -5.88%.

For `Cc1cc(C)c2c3c(sc2n1)C(c1ccccc1)C(C#N)=C(N)O3` (centres undefined), the inhibition is 100% (active).

Regarding `COC(=O)NNC1=CC(=O)CC(C)(C)C1`, the inhibition is -0.84%.

As for `Nc1nc(SCC(=O)NNc2c(Cl)cc(Cl)cc2Cl)n[nH]1`, the inhibition is -7.01%.

As to `CCOCCCNC(=O)C(NC(=O)c1ccccc1O)c1ccccc1` (centres undefined), the inhibition was -1.57%.

`COc1cc(OC)c(C(=O)Nc2ccccc2-c2ccccc2)cc1OC`: the inhibition is 82.5% (active).

Turning to `CCC(C)CN1CCC(CO)(Cc2ccccc2Cl)CC1` (centres undefined), the inhibition was 82.2% (active).

Regarding `COc1ccc(CCc2nnc(CCC(=O)NCc3cnn(-c4ccccc4C)c3)o2)cc1`, the inhibition is 6.37%.

On to `Cn1cc([N+](=O)[O-])c(C(=O)Nc2ccc3c(c2)OCCO3)n1`, for which the inhibition is 10.7%.

Turning to `O=C(Nc1cccc(C(F)(F)F)c1)c1ccc(N2CCNCC2)c([N+](=O)[O-])c1`, the inhibition is 100% (active).

With `CCC(C)(C)c1ccc(OCC(=O)N(C)C)c(C(C)(C)CC)c1`, the inhibition is 18.1%.

Turning to `O=C(Nc1cccc2ncccc12)C(Cl)(Cl)Cl`, the inhibition was -0.02%.

For the compound `O=C(CSc1nc2ccccc2o1)N1CCN(c2ccc(Cl)cc2)CC1`, the inhibition was 0.01%.

As for `OCCC1CN(Cc2cccc(OC3CCCC3)c2)CCN1Cc1ccsc1` (centres undefined), the inhibition is 80.5% (active).

Take `CC(=O)c1ccc(N2CCN(S(=O)(=O)c3c(C)[nH]c(=O)[nH]c3=O)CC2)cc1`: the inhibition was -5.88%.

As to `CNC(=O)c1ccsc1NC(=O)c1ccc(S(=O)(=O)N2CCc3ccccc32)cc1`, the inhibition is 89.2% (active).

As for `Cc1ccc(NC(=O)CN2CCC(C(N)=O)CC2)cc1[N+](=O)[O-]`, the inhibition is -1.6%.

For the compound `O=C(Cc1ccccc1)NCc1ccc(F)cc1`, the inhibition is -4.83%.

Turning to `CC(=O)c1ccc(OCCN2CCOCC2)cc1`, the inhibition was -0.55%.

For the compound `O=C(O)c1ccccc1-c1ccccc1C(=O)NCc1cccnc1`, the inhibition is -6.64%.

For `O=C(Nc1ccccc1C(=O)O)c1cc(S(=O)(=O)N2CCCCC2)cs1`, the inhibition is -7.25%.

With `CCc1nc(C)cn1S(=O)(=O)c1cc(OC)c(C)cc1C`, the inhibition is 67.1% (active).

Regarding `Cc1ccc(-c2n[nH]c(=S)n2/N=C/c2cc3c(cc2[N+](=O)[O-])OCO3)cc1`, the inhibition is -0.37%.

In the case of `Cc1ccc(C)c(-n2cc(CN3CCN(C(=O)c4ncn[nH]4)CC3)c(-c3ccccc3)n2)c1`, the inhibition is -2.57%.

In the case of `O=C(NCc1cccnc1)c1cn(-c2ccccc2)nc1-c1cccs1`, the inhibition is 1.01%.

In the case of `COc1ccc(CCNc2ncnc3nc[nH]c23)cc1OC`, the inhibition is 5.03%.

Take `COc1cc(/C=N/NC(=S)Nc2cccnc2)cc(OC)c1O`: the inhibition was -1.76%.

For the compound `COCCNC(=O)/C(C#N)=C/c1cccc(OCc2ccccc2)c1`, the inhibition was 47%.

For `CCC(=O)N1c2ccccc2NC2=C(C(=O)CCC2)C1c1ccco1` (centres undefined), the inhibition was 3.39%.

Regarding `CC(=O)Nc1ccc(-c2csc(NC(=O)Nc3ccccc3)n2)cc1`, the inhibition is 58.2% (active).

On to `COc1ccc(OC)c(-n2c(=S)[nH]c3cc(C(=O)N4CCCCC4)ccc3c2=O)c1`, for which the inhibition was -7.75%.

On to `Cc1cccc(NC(=O)c2cc([N+](=O)[O-])ccc2N2CCN(C)CC2)c1`, for which the inhibition was -0.64%.

Regarding `O=C(Nc1ccc(-c2ccc3nncn3n2)cc1)C1CCCCC1`, the inhibition was -4.63%.

Take `CCOc1cc(NC(=S)NCCCOC)c(OCC)cc1NC(=O)c1ccco1`: the inhibition is 36.4%.

For the compound `CN1CCNC(=O)C1CC(=O)N1CC=C(c2ccc(F)cc2)CC1` (centres undefined), the inhibition is -0.97%.

For `Cc1nn(-c2ccccc2)c2sc(C(=O)N(Cc3ccco3)C(C)C(=O)NC(C)(C)C)cc12` (centres undefined), the inhibition is 85.5% (active).

As to `COCCSc1nnc(NC(=O)c2cc(OC)c(OC)cc2[N+](=O)[O-])s1`, the inhibition was -4.07%.

In the case of `CCNC(=S)NNC(=O)c1ccc2ncccc2c1`, the inhibition was -8.24%.

Take `O=C(CNCc1ccco1)Nc1cc(S(=O)(=O)N2CCOCC2)ccc1N1CCCC1`: the inhibition is -1.86%.

As for `Cc1ccc(S(=O)(=O)CCC(=O)OCc2ccccc2)cc1`, the inhibition was -3.07%.

In the case of `CCc1nnc(NS(=O)(=O)c2ccc(N=Cc3c(C)[nH]n(-c4ccc(C)cc4)c3=O)cc2)s1`, the inhibition was -3.52%.

`COc1ccc(-n2nnnc2SCC(=O)Nc2ccccc2)cc1`: the inhibition is -4.13%.

For the compound `CC(C)(C)NC(=O)Cn1cnc2cc([N+](=O)[O-])ccc2c1=O`, the inhibition was 3.94%.

`CCN(CC)c1ccc(/C=N/Nc2nc(C)cc(C)n2)c(O)c1`: the inhibition is 99.8% (active).

With `Cc1cccc(CSc2nc3c(c(=O)n2C)SCC3)c1`, the inhibition was 7.35%.

`COCCNC(=O)NC(=O)COC(=O)C1(c2ccc(Cl)cc2)CC1`: the inhibition is -5.98%.

As to `CCn1nc(C)cc1C(=O)N1CCCC(C(=O)c2cccc(OC)c2)C1` (centres undefined), the inhibition was -7.56%.

Take `Cc1ccc(NC(=O)c2ccc(Oc3ncccn3)cc2)cc1`: the inhibition was 7.15%.

Regarding `CC1Cc2ccccc2N1C(=O)CSc1nnc(-c2ccc(S(=O)(=O)N3CCCC3)cc2)n1C` (centres undefined), the inhibition was 97.9% (active).

`O=C(NC1CCN(Cc2ccccc2)CC1)c1c(F)cccc1F`: the inhibition was 21.7%.

For the compound `Cc1ccccc1C(OCC(O)CN1CCCCC1CCO)c1ccccc1` (centres undefined), the inhibition is 99.7% (active).

Take `COc1ncnc2sc3c(c12)CCCC3`: the inhibition is -1.31%.

Turning to `COc1cccc(CNC(=O)c2n[nH]c3ccccc23)c1`, the inhibition is 6.49%.

With `Cc1ccc(SC(C)C(=O)NCc2ccc(F)cc2)cc1` (centres undefined), the inhibition was -1.71%.

With `COc1ccc2oc(=O)c(C(=O)N3CCCC3)cc2c1`, the inhibition is -7.26%.

Take `CC(C)(C)c1nc(NCC2CCCO2)c2nnn(Cc3ccccc3)c2n1` (centres undefined): the inhibition is 2.46%.

Turning to `CCCCN(C)C(=O)c1ccc2c(c1)N(CC)C(=O)c1ccccc1S2(=O)=O`, the inhibition is -6.56%.

As for `Cc1ncc([N+](=O)[O-])n1CCOC(=O)c1ccc(Br)cc1`, the inhibition is 13.8%.

Regarding `O=C(NNc1cc(Cl)ccc1Cl)c1cccnc1Cl`, the inhibition is -4.41%.

Turning to `O=C(NCc1ccc(Cl)c(Cl)c1)c1cccnc1`, the inhibition is -2.18%.
